Test results: PubChem BioAssay (NCI)
The panel holds about 83,000 compounds, 20% with a hit somewhere; the sample as a whole holds those more often.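 Results are percent growth after 48 hours of single-concentration exposure. 100 means growth as in untreated cells, lower positive values show inhibition; negative values down to -100 show cell death.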

Key:
Assay in all cases: NCI-60 one-dose screen, 48 h (100 = growth as untreated, 0 = no growth, -100 = all killed)
Conditions in all cases: 10 µM unless noted; active = growth percent below 10; inactive = the rest
DU-145 prostate = test system: DU-145 prostate
K-562 leukemia = test system: K-562 leukemia
MALME-3M melanoma = test system: MALME-3M melanoma
MDA-MB-231 breast = test system: MDA-MB-231 breast
RXF 393 renal = test system: RXF 393 renal
SF-268 CNS = test system: SF-268 CNS
SF-295 CNS = test system: SF-295 CNS
SF-539 CNS = test system: SF-539 CNS
UACC-257 melanoma = test system: UACC-257 melanoma
M14 melanoma = test system: M14 melanoma

Measured: growth

CC1(C)C2CCC1(C)C1(C2)OCCS1 (stereo not given)
inactive: DU-145 prostate 103% | K-562 leukemia 96.5% | MALME-3M melanoma 94.6% | MDA-MB-231 breast 100% | RXF 393 renal 96% | SF-268 CNS 93.8% | SF-295 CNS 92.2% | SF-539 CNS 94.1% | UACC-257 melanoma 102% | M14 melanoma 113%

CC(=O)c1cccc(N(C)S(=O)(=O)c2ccc(C)cc2)c1
inactive: DU-145 prostate 98.2% | K-562 leukemia 47.8% | MALME-3M melanoma 84% | MDA-MB-231 breast 93.1% | RXF 393 renal 116% | SF-268 CNS 93% | SF-295 CNS 93.2% | SF-539 CNS 79.1% | UACC-257 melanoma 94.7% | M14 melanoma 77.6%

O=C(O)c1cccc(-n2ncc(Cl)c(Cl)c2=O)c1
inactive: DU-145 prostate 114% | K-562 leukemia 109% | MALME-3M melanoma 106% | MDA-MB-231 breast 103% | RXF 393 renal 118% | SF-268 CNS 108% | SF-295 CNS 102% | SF-539 CNS 101% | UACC-257 melanoma 89.2% | M14 melanoma 101%

CS(=O)CC(=N\O)/C(CS(C)=O)=N\O (stereo not given)
inactive: DU-145 prostate 102% | K-562 leukemia 106% | MALME-3M melanoma 97.5% | MDA-MB-231 breast 101% | RXF 393 renal 114% | SF-268 CNS 98.5% | SF-295 CNS 101% | SF-539 CNS 101% | UACC-257 melanoma 96.3% | M14 melanoma 96.3%

COc1cccc2c1Cc1ccccc1-2
inactive: DU-145 prostate 106% | K-562 leukemia 94.4% | MALME-3M melanoma 117% | MDA-MB-231 breast 93.6% | RXF 393 renal 97.9% | SF-268 CNS 99.8% | SF-295 CNS 103% | SF-539 CNS 107% | UACC-257 melanoma 102% | M14 melanoma 102%

c1ccc(Nc2ccccn2)nc1
inactive: DU-145 prostate 120% | K-562 leukemia 90.5% | MALME-3M melanoma 83.4% | MDA-MB-231 breast 97.1% | RXF 393 renal 97.9% | SF-268 CNS 102% | SF-295 CNS 99.3% | SF-539 CNS 94.6% | UACC-257 melanoma 95.3% | M14 melanoma 99.9%

COc1nc(Nc2cccc(C(F)(F)F)c2)nc(OC)n1
inactive: DU-145 prostate 105% | K-562 leukemia 87% | MALME-3M melanoma 116% | MDA-MB-231 breast 90.7% | RXF 393 renal 102% | SF-268 CNS 98.4% | SF-295 CNS 88.4% | SF-539 CNS 98% | UACC-257 melanoma 121% | M14 melanoma 113%

C=CCc1cc(OC)c(O)c(OC)c1
inactive: DU-145 prostate 107% | K-562 leukemia 119% | MALME-3M melanoma 95.1% | MDA-MB-231 breast 104% | RXF 393 renal 119% | SF-268 CNS 97% | SF-295 CNS 97.3% | SF-539 CNS 92.1% | UACC-257 melanoma 101% | M14 melanoma 101%

O=C(O)Cc1ccc(Cl)cc1
inactive: DU-145 prostate 107% | K-562 leukemia 53.6% | MALME-3M melanoma 102% | MDA-MB-231 breast 102% | RXF 393 renal 125% | SF-268 CNS 105% | SF-295 CNS 97.5% | SF-539 CNS 99.4% | UACC-257 melanoma 111% | M14 melanoma 93.1%

Cc1onc(-c2c(F)cccc2Cl)c1-c1ncc(-c2ccc(Br)cc2)o1
inactive: DU-145 prostate 50% | K-562 leukemia 24% | MALME-3M melanoma 45.2% | MDA-MB-231 breast 52.3% | RXF 393 renal 58.7% | SF-268 CNS 43.1% | SF-295 CNS 36.4% | SF-539 CNS 39.6% | UACC-257 melanoma 23.7% | M14 melanoma 54.3%

Oc1ccc(N=Cc2ccc(OCc3ccccc3)cc2)cc1
inactive: DU-145 prostate 108% | K-562 leukemia 120% | MALME-3M melanoma 93.5% | MDA-MB-231 breast 92.5% | RXF 393 renal 99.2% | SF-268 CNS 103% | SF-295 CNS 92% | SF-539 CNS 105% | UACC-257 melanoma 118% | M14 melanoma 104%

C=CC(C)C(C)(C)O (stereo not given)
inactive: DU-145 prostate 105% | K-562 leukemia 94% | MALME-3M melanoma 107% | MDA-MB-231 breast 103% | RXF 393 renal 105% | SF-268 CNS 95.3% | SF-295 CNS 102% | SF-539 CNS 105% | UACC-257 melanoma 109% | M14 melanoma 102%

C=CC(=O)OC1CCC(C(C)(C)CC)CC1 (stereo not given)
inactive: DU-145 prostate 113% | K-562 leukemia 109% | MALME-3M melanoma 110% | MDA-MB-231 breast 106% | RXF 393 renal 113% | SF-268 CNS 102% | SF-295 CNS 120% | SF-539 CNS 105% | UACC-257 melanoma 115% | M14 melanoma 107%

FC(F)(F)c1cc(NC2=NCCN=C(Nc3cc(C(F)(F)F)cc(C(F)(F)F)c3)SS2)cc(C(F)(F)F)c1
inactive: DU-145 prostate 66.6% | K-562 leukemia 28.8% | MALME-3M melanoma 37% | MDA-MB-231 breast 73.2% | RXF 393 renal 77.6% | SF-268 CNS 74.2% | SF-295 CNS 52.6% | SF-539 CNS 81.3% | UACC-257 melanoma 64.4% | M14 melanoma 82.1%

CCCNS(=O)(=O)c1ccc(Cl)cc1
inactive: DU-145 prostate 109% | K-562 leukemia 104% | MALME-3M melanoma 105% | MDA-MB-231 breast 102% | RXF 393 renal 114% | SF-268 CNS 106% | SF-295 CNS 87.8% | SF-539 CNS 98.1% | UACC-257 melanoma 101% | M14 melanoma 101%
